Test results reported in PubChem BioAssay.
For part of these data: Potency and affinity values are given separately. Activity calls are given as the source filed them. Unless noted, how the calls were made is not given here.

Experiments:
[1] = antimalarial activity against Dd2 strain (AID 2302;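 active means growth inhibition above 50% at the single 2 µM test dose, taken to imply half-maximal potency below 2 µM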;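 further: 0% = DMSO untreated growth and 100% = chloroquine plus artemisinin killed control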); conditions: P. falciparum Dd2 in RBCs, LDH growth readout, 72 h; at 2 µM; active compounds read high
[2] = HepG2 cytotoxicity, primary screen, cytotoxicity control for P. falciparum antimalarial project, cell-based, ATP luminescence (AID 2303;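 active means inhibition above 50%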;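 further: 0% = DMSO wells and 100% = digitonin-killed cells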); conditions: HepG2 viability, 24-48 h, at 10 µM, active compounds read high
[3] = target: L-lactate dehydrogenase (Plasmodium falciparum (isolate CDC / Honduras)) (UniProt Q27743); assay: PfLDH activity inhibition – cell lysate, 3D7 strain, counter-screen for P. falciparum growth inhibition project (AID 2304);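 further: 0% = vehicle and 100% = reference inhibitor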; conditions: P. falciparum 3D7 crude extract, LDH APAD/NBT absorbance; at 2 µM; active compounds read high
[4] = inhibition of 3D7 malaria parasite growth – strain 3D7 (AID 2306);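 further: 0% = DMSO wells and 100% = chloroquine plus artemisinin control wells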; conditions: P. falciparum 3D7 erythrocytic growth, LDH absorbance, 72 h; at 2 µM; active compounds read high
[5] = target: Calcium-dependent protein kinase 1 (Plasmodium falciparum (isolate 3D7)) (UniProt P62344); assay: PfCDPK1 kinase inhibitors, biochemical, TCAMS library (AID 1159585; cut-off not given, nearly all actives have IC50 up to about 0.98 µM;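 further: inhibitors leave more ATP so luminescence rises with inhibition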); conditions: recombinant PfCDPK1, Kinase-Glo ATP depletion luminescence
[6] = target: Plasmodium falciparum protein kinase 6 (PK6, PF3D7_1337100) (UniProt Q8IDW1); assay: PfPK6 kinase inhibitors, biochemical, TCAMS library (AID 1159586); conditions: recombinant PfPK6, Kinase-Glo ATP depletion luminescence
[7] = target: Protein kinase 7 (PK7), Plasmodium falciparum 3D7 (PF3D7_0213400) (UniProt Q7YTF7); assay: inhibition of Plasmodium PK7 catalytic activity – biochemical, TCAMS antimalarial set, Kinase-Glo luminescence (AID 1159587); conditions: recombinant PfPK7, Kinase-Glo ATP depletion luminescence
[8] = target: Calcium-dependent protein kinase 4 (Plasmodium falciparum (isolate 3D7)) (UniProt Q8IBS5); assay: PfCDPK4 kinase inhibitors, biochemical, TCAMS library (AID 1159588; cut-off not given, nearly all actives have IC50 up to about 0.91 µM); conditions: recombinant PfCDPK4, Kinase-Glo ATP depletion luminescence
Sequence of Calcium-dependent protein kinase 4 (Plasmodium falciparum (isolate 3D7)) (Q8IBS5 whole entry, looked up): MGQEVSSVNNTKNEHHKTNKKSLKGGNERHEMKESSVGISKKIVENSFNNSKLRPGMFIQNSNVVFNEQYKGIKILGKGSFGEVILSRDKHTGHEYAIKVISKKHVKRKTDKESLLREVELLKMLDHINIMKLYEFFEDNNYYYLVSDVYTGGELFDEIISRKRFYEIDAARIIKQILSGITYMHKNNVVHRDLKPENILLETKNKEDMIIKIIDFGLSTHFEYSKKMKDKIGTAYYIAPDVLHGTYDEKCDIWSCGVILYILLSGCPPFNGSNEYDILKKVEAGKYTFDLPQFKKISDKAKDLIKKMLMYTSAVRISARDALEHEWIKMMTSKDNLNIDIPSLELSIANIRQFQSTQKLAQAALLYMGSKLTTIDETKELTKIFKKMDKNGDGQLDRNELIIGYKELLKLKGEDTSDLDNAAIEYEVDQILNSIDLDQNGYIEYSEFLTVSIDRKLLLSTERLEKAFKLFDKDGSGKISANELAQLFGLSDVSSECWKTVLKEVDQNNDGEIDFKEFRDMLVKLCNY

Sequence of Protein kinase 7 (PK7), Plasmodium falciparum 3D7 (PF3D7_0213400) (Q7YTF7 1-343): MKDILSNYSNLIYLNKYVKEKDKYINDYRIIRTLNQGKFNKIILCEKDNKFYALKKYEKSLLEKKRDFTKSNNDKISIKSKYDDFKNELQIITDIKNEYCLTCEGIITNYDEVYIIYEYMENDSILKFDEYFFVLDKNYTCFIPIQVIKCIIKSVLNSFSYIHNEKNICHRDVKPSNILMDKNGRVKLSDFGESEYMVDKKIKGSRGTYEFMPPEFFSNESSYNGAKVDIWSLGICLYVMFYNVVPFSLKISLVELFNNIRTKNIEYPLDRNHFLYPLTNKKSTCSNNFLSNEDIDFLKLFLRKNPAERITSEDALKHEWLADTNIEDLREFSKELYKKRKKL
Sequence of Calcium-dependent protein kinase 1 (Plasmodium falciparum (isolate 3D7)) (P62344 whole entry, looked up): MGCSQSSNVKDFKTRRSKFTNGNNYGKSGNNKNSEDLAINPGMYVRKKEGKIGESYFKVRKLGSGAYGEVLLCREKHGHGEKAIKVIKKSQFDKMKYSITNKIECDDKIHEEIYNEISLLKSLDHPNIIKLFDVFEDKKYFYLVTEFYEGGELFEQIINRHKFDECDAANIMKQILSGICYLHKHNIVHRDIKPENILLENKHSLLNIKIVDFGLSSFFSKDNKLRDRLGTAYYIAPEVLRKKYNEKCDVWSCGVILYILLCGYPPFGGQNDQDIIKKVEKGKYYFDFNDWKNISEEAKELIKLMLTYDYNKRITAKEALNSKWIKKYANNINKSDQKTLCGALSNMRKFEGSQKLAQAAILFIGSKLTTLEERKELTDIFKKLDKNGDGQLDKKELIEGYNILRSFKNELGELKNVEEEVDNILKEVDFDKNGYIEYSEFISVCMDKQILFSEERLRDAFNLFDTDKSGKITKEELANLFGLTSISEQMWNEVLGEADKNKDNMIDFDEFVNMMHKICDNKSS
Sequence of Plasmodium falciparum protein kinase 6 (PK6, PF3D7_1337100) (Q8IDW1 1-305): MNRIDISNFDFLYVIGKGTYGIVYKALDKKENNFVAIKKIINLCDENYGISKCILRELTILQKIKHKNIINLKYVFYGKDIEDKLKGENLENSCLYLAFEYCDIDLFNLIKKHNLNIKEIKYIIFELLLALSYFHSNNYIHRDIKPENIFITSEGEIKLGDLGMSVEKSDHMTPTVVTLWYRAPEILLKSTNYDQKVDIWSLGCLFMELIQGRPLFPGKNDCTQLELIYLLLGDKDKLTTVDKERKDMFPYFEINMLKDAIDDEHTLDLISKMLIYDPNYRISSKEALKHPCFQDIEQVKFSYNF
Sequence of L-lactate dehydrogenase (Plasmodium falciparum (isolate CDC / Honduras)) (Q27743 whole entry, looked up): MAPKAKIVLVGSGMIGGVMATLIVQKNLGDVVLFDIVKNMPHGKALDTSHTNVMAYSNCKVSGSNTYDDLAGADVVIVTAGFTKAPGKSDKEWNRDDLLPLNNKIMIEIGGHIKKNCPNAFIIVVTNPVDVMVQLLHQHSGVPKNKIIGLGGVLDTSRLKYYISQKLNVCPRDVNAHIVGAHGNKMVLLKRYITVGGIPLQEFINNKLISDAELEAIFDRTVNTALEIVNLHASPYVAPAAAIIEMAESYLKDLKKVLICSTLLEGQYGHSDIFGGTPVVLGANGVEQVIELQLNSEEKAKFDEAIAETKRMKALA

NC(=NCc1ccc(O)cc1)Nc1nc(-c2ccc(OCCCn3ccnc3)cc2)cs1
active: growth inhibition [1] 89% | growth inhibition [4] 102%
inactive: inhibition [2] 13% | inhibition [3] 2% | outcome [5] | outcome [6] | outcome [7] | outcome [8]

Cc1cc(N[C@@H](Cc2ccccc2)C(=O)NCCCOC(C)C)nc(NCCc2ccc(F)cc2)n1
active: growth inhibition [4] 101%
inactive: growth inhibition [1] 36% | inhibition [2] 15% | inhibition [3] 0% | outcome [5] | outcome [6] | outcome [7] | outcome [8]

CCCCCCNC(=O)C1Cc2c([nH]c3cc(Cl)ccc23)C2(CCN(Cc3ccccc3)CC2)N1 (centres undefined)
active: growth inhibition [1] 56% | growth inhibition [4] 90%
inactive: inhibition [2] 21% | inhibition [3] 2% | outcome [5] | outcome [6] | outcome [7] | outcome [8]
